Assays:
[1] = target: T1, Ephrin type-A receptor 3 (Homo sapiens) (UniProt P29320); conditions: at 10 µM
T1 sequence (whole entry): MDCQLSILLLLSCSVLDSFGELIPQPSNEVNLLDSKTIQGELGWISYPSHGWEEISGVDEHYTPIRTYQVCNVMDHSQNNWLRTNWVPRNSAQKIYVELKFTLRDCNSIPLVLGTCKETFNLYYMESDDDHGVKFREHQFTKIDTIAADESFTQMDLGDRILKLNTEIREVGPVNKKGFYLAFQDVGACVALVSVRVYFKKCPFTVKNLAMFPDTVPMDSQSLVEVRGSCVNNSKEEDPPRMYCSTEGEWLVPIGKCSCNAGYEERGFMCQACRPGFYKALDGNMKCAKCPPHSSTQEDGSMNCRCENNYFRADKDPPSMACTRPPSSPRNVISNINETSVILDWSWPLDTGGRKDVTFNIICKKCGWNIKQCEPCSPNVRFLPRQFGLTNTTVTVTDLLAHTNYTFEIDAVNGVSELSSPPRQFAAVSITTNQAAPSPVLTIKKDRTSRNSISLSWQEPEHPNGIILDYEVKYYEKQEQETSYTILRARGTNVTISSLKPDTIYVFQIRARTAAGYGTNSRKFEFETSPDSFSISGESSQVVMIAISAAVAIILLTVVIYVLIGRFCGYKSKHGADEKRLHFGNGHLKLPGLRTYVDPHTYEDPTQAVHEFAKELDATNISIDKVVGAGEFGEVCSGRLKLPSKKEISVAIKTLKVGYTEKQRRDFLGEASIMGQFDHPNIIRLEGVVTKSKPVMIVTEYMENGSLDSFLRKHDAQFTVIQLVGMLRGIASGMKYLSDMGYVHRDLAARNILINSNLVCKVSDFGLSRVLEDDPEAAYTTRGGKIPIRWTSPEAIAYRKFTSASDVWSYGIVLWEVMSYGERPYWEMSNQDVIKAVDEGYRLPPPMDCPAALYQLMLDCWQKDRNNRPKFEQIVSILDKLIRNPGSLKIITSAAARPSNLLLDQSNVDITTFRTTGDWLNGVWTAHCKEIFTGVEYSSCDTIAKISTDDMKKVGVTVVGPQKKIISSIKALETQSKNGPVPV

[2] = target: Ephrin type-A receptor 4 (Homo sapiens) (UniProt P54764); conditions: at 1 µM
Chain of Ephrin type-A receptor 4 (Homo sapiens) (P54764 whole entry): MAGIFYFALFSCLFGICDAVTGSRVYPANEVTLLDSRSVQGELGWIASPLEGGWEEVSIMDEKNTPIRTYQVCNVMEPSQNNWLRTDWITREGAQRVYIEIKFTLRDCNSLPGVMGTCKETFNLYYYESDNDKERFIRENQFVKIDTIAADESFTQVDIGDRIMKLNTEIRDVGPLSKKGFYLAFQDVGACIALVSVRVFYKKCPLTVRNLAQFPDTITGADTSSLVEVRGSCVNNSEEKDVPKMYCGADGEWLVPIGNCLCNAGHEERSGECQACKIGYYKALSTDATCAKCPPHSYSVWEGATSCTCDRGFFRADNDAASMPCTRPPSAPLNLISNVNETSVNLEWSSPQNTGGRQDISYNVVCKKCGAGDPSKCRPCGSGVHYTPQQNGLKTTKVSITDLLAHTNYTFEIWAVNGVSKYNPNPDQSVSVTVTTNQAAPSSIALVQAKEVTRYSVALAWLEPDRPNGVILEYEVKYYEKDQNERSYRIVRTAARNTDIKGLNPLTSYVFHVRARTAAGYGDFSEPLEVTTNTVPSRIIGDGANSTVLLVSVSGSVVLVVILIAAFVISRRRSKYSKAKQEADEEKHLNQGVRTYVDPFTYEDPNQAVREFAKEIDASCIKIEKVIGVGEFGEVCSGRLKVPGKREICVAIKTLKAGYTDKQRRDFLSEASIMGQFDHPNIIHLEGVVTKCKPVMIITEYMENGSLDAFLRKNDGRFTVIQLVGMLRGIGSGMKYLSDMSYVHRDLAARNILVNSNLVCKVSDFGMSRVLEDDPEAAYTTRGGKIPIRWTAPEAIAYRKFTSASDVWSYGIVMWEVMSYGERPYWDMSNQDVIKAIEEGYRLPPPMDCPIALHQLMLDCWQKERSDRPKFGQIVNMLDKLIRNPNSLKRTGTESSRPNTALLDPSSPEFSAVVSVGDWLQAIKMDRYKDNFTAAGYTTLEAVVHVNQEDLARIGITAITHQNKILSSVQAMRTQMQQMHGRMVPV

[3] = target: Ephrin type-A receptor 4 (Homo sapiens) (UniProt P54764); conditions: at 10 µM
[4] = target: Ephrin type-A receptor 5 (Homo sapiens) (UniProt P54756); conditions: at 1 µM
Chain of Ephrin type-A receptor 5 (Homo sapiens) (P54756 whole entry): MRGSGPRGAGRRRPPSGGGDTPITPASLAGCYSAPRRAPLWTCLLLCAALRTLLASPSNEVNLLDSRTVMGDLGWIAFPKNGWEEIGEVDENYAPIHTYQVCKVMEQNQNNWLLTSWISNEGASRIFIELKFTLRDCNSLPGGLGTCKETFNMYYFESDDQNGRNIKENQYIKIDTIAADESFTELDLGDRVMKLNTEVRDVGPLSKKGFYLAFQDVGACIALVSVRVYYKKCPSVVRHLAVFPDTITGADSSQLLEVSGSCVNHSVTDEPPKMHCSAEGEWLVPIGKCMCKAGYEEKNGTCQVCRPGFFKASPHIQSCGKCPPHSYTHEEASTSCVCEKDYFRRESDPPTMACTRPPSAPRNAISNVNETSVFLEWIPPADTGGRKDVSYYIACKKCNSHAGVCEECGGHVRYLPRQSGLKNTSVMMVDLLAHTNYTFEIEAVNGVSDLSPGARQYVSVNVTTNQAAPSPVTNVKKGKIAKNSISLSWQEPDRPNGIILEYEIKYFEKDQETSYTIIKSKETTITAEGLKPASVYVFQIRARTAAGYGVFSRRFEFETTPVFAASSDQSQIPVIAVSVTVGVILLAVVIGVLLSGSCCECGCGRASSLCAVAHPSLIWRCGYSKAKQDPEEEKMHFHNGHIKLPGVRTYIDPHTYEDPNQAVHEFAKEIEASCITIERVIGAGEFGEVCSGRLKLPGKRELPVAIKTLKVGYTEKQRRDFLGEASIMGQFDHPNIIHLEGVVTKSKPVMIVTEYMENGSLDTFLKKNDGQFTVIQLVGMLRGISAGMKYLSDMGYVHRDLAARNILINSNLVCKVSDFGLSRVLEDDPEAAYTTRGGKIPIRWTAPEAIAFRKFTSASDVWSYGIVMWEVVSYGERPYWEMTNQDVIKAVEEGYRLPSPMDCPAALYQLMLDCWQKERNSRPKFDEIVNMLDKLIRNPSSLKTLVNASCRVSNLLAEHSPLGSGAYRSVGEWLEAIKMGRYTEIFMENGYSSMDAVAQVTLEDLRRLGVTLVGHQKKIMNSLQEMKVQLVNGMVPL

[5] = target: Ephrin type-A receptor 5 (Homo sapiens) (UniProt P54756); conditions: at 10 µM
[6] = target: Ephrin type-A receptor 7 (Homo sapiens) (UniProt Q15375); conditions: at 1 µM
Chain of Ephrin type-A receptor 7 (Homo sapiens) (Q15375 28-998 limits assumed): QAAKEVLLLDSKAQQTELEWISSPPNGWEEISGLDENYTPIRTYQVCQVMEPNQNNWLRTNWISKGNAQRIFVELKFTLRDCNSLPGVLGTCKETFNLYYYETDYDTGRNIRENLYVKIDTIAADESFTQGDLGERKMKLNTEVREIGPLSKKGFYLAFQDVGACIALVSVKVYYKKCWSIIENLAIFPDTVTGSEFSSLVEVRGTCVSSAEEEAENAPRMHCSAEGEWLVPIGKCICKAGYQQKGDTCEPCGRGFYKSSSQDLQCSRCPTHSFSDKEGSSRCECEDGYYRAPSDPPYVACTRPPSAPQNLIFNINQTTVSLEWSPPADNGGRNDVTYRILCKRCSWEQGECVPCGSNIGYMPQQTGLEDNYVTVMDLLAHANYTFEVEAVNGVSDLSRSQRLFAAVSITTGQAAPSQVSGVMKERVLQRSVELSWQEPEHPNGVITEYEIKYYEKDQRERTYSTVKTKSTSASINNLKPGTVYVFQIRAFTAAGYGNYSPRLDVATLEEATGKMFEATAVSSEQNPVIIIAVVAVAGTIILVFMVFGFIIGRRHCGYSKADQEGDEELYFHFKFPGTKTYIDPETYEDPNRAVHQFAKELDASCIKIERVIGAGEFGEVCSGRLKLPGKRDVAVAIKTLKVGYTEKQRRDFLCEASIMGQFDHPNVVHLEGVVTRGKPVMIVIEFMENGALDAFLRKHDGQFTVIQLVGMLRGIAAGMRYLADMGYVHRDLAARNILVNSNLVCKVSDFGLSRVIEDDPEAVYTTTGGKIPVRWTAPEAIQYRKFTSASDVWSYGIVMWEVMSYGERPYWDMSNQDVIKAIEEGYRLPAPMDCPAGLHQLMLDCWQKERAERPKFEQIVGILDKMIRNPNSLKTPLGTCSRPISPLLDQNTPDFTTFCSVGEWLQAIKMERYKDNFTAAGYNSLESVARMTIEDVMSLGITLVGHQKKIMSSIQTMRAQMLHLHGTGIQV

[7] = target: Ephrin type-A receptor 7 (Homo sapiens) (UniProt Q15375); conditions: at 10 µM
[8] = target: T2, Ephrin type-A receptor 8 (Homo sapiens) (UniProt P29322); conditions: at 1 µM
T2 sequence (whole entry): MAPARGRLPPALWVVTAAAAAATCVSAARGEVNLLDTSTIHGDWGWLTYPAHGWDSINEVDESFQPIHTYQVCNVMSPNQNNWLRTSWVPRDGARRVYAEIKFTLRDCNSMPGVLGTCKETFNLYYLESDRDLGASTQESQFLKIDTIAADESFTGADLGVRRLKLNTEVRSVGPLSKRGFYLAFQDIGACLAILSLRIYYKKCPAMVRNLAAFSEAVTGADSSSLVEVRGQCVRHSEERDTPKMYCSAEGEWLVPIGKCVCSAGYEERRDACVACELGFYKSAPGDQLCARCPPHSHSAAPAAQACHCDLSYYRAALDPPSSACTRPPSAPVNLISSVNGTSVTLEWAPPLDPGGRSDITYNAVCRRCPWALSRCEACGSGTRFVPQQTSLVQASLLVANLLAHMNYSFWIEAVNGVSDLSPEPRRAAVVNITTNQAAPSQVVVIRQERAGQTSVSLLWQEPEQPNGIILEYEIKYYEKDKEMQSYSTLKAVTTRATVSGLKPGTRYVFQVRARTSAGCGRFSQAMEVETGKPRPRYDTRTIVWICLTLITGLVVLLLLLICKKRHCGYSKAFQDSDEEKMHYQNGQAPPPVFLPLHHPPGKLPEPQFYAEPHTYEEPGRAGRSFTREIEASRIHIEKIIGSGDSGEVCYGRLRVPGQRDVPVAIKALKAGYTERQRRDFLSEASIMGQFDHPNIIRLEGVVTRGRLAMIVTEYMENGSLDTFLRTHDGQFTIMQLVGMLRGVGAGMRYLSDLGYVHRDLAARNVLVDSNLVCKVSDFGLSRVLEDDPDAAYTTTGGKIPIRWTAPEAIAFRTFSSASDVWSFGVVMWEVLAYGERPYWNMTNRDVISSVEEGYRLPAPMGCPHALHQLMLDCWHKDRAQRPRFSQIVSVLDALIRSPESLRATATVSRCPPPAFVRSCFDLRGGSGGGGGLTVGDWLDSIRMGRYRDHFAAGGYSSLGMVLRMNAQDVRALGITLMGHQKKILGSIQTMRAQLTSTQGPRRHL

[9] = target: T2, Ephrin type-A receptor 8 (Homo sapiens); conditions: at 10 µM
[10] = target: T3, Ephrin type-B receptor 1 (Homo sapiens) (UniProt P54762); conditions: at 1 µM
T3 sequence (whole entry): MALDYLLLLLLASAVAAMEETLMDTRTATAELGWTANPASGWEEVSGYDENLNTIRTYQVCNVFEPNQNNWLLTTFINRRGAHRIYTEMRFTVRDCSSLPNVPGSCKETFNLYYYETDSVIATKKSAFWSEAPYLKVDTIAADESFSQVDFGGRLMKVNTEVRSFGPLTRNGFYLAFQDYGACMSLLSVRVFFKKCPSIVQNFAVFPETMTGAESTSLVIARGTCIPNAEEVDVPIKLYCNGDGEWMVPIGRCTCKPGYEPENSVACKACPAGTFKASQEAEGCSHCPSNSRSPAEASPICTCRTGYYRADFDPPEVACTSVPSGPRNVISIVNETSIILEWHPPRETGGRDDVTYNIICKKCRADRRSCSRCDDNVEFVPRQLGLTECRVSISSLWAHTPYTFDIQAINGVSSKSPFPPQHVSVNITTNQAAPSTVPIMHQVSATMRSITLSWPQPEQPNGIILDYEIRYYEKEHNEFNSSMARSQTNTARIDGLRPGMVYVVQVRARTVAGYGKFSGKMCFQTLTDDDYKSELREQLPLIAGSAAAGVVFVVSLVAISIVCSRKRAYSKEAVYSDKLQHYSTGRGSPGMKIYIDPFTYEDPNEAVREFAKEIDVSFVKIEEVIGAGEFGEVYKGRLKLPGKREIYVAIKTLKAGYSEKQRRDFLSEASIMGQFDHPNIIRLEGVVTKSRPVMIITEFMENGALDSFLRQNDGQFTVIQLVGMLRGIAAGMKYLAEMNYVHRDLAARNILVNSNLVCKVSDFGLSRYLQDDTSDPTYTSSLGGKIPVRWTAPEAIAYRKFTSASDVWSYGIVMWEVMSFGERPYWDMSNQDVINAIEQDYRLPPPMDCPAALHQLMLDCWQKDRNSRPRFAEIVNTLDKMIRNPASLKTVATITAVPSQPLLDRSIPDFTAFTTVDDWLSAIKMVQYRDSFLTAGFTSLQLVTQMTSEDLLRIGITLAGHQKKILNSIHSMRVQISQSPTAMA

Nc1cccc(-c2cc3c(Oc4cccc(O)c4)ncnc3[nH]2)c1
residual activity [1]: 0% | residual activity [2]: 48% | residual activity [3]: 4% | residual activity [4]: 24% | residual activity [5]: 2% | residual activity [6]: 64% | residual activity [7]: 15% | residual activity [8]: 30% | residual activity [9]: 6% | residual activity [10]: 7%
